About 7,600 (2.4%) of roughly 320,000 compounds were called active. About 3% were inconclusive and are not listed. The entries come from a sample that favours actives as a whole. Values without a mark were called inactive. Calls follow the shape of the dose curve; as a rule, active = well fitted activation curve with a large enough effect; inconclusive = small, poorly fitted or top-dose-only effect; inactive = no such curve, though single readings can be large or run the other way.
assay: qHTS Assay for NPC1 Promoter Activators; conditions: Huh7 NPC1 promoter luciferase reporter, 24 h; series mostly up to 9.22 µM; activation: at the top concentration; also: nearly all actives have a fitted effect of over 60% in size;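 as to activation: reporter is driven by a mutant NPC1 promoter; % of control where 0% means no effect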
Method in brief: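 Readout is luciferase luminescence, reflecting NPC1 promoter activation in stably transfected Huh7 cells after 24 h compound exposure at 37 °C in reduced-serum medium with 10% FBS.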
Potency is read from the fitted curve at half-maximal effect.

Structure (SMILES)	activation [%]	Potency
O=C(Cc1cccs1)Nc1nnc(C2CC2)s1	-1.03	
O=c1c(-c2ccccc2)coc2cc(O)ccc12		3160 nM (active)
Cc1ccc(C)c(C(C)NC(=O)C2CCCO2)c1 (stereo not drawn)	-4.88	
N/C(=N\OC(=O)c1cc(-c2ccccc2)nc2ccccc12)c1ccncc1	3.57	
O=C(O)c1cccc(N=NN2CCCCCC2)c1		100 nM (active)
O=C(NNC(=O)c1ccc(-n2cncn2)c([N+](=O)[O-])c1)c1ccccc1	0.697	
CCC(C)NC(=O)c1ccc(NC(=O)CC2SC(N3CCCCC3)=NC2=O)cc1 (stereo not drawn)	-7.63	
COc1cc(-c2nnn(CC(=O)NCc3ccccc3)n2)cc(OC)c1OC	-7.25	
CC(=O)NC(NC(=S)Nc1c(C)n(C)n(-c2ccccc2)c1=O)C(Cl)(Cl)Cl (stereo not drawn)	-2.49	
CCOc1cc(/C=C/C(=O)OCC(=O)NCCN2C(=O)CSC2=O)ccc1OCC(C)C	0.0126	
CCCc1nc2ccccc2c(=O)n1/N=C/c1ccc(O)c(O)c1	-8.72	
CC(C)Cn1c(N)c(C(=O)COC(=O)C2CCCN2C(=O)c2cccs2)c(=O)n(C)c1=O (stereo not drawn)	-5.84	
COc1cc(/C=N/O)ccc1OCc1ccc([N+](=O)[O-])cc1		2510 nM (active)
Cc1ccc(Nc2ncnc3c2cnn3C)c(C)c1	-1.96	
Cc1cc(C(=O)COc2ccc(Br)cc2F)c(C)n1C1CC1	15.3	
N#Cc1ccccc1NC(=O)c1cccc(COc2ccc(Cl)cc2Cl)c1		316 nM (active)
O=C(NCCCN1CCN(c2ccc(F)cc2)CC1)Nc1ccc([N+](=O)[O-])cc1	-1.46	
Cc1cccc(-c2noc(CCC(=O)NC3CCCC3)n2)c1	12.3	
CCc1ccc(NC(=O)N2CCc3ccccc3C2)cc1		2240 nM (active)
c1cnc(N2CCN(c3ccc4ccccc4n3)CC2)nc1		1410 nM (active)
CCOCCn1[nH]c2ccccc2c1=O	8.92	
CC(C)n1ncc2c(C(=O)Nc3ccc(CC#N)cc3)cc(C3CC3)nc21	2.63	

Structure (SMILES)	activation [%]	Potency
Cc1nc(-c2ccc([N+](=O)[O-])cc2)c(-c2ccccc2)o1	-1.23	
CN(C)C(=O)c1ccc(NC(=O)COC(=O)c2cc3c(s2)CCCCC3)cc1	-5.23	
COC(=O)/C(=C1\Oc2ccc(C(C)(C)C)cc2S1)C(F)(F)F		3550 nM (active)
CC1CCCCC12NC(=O)N(CC(=O)Nc1ccc(S(=O)(=O)Nc3ncccn3)cc1)C2=O (stereo not drawn)	1.23	
Cc1ccccc1Nc1nc(N)nc(CSc2ccccc2)n1		1260 nM (active)
COc1ccc(S(=O)(=O)N2CCOCC2)cc1NC(=O)CSc1cc(C)ccc1C	0.43	
Cc1ccc(C(=O)NCC(c2cccs2)N(C)C)cc1S(=O)(=O)N1CCOCC1 (stereo not drawn)	3.21	
Cn1ccnc1SCC(=O)Nc1ccc2c(c1)OCCO2		2510 nM (active)
Cc1ccc(C(=O)Cn2cc([N+](=O)[O-])nc2C)cc1	0.0934	
CCCCN(C(=O)C1=NN(c2cc(C)ccc2C)C(=O)CC1)c1c(N)n(CCC)c(=O)[nH]c1=O	-0.22	
N#Cc1ccccc1S(=O)(=O)N1CCN(Cc2c(O)ccc3ccccc23)CC1	-0.384	
O=C(c1ccc(F)cc1)n1cc(C(=S)N2CCOCC2)c2ccccc21	1.36	
O=C(Nc1ccccc1F)c1ccc(S(=O)(=O)N2CCCCCC2)cc1	13	
COc1ccc(CS(=O)/C(Cl)=C(/Cl)C(=O)Nc2ccc(OC)nc2)cc1 (stereo not drawn)	-23.3	
COc1ccc(S(=O)(=O)N2CCOCC2)cc1NC(=O)Cc1coc2cc(C)ccc12	-2.11	
CC(C)n1ncc2c(C(=O)NCc3ccccc3CN(C)C)cc(C3CC3)nc21	-4.26	
CN(C(=O)CSc1nnc(-c2ccc(C(C)(C)C)cc2)n1C)C1CCS(=O)(=O)C1 (stereo not drawn)	1.03	
CN(C)/C=C(\C#N)C(=O)c1cccnc1Oc1ccc(F)cc1F	-8.2	
Cc1ccccc1NC(=S)NNC(=O)c1cccc(Br)c1	6.78	
COc1ccc(NS(=O)(=O)c2cc(C(=O)Nc3ccccc3C(=O)O)ccc2C)cc1	-35.8	
Cn1c(S(=O)(=O)O)nc2ccccc21	-5.2	
COn1c(-c2ccc(Cl)cc2Cl)nc2ncccc21	-1.68	

Structure (SMILES)	activation [%]	Potency
COc1ccc(N(CCC(=O)NCCc2ccccc2)S(=O)(=O)c2ccc(C)cc2C)cc1	22.4	
Cc1ccc(SCCC(=O)NCc2ccccn2)cc1	-9.37	
COc1ccccc1CC(=O)Nc1ccc(F)cc1F	1.66	
COc1ccc(OC)c(/C=N/NC(=O)c2ccc[n+](CC(=O)c3ccccc3)c2)c1	2.89	
COc1ccc(C(=O)Nc2nc(-c3ccc(S(=O)(=O)N4CCOCC4)cc3)cs2)cc1	-2.62	
CCCc1c(C(=O)O)cnn1-c1ccc(Cl)cc1	-5.17	
Cc1ccnc(N2C(=O)c3ccc([N+](=O)[O-])cc3C2=O)c1	-0.192	
CC(C(=O)Nc1ccc(S(=O)(=O)N2CCCC2)cc1)N(C)Cc1ccc(F)cc1 (stereo not drawn)	-1.43	
O=C(NC1CCCC1)c1cc(-c2ccccc2)on1		1260 nM (active)
Brc1ccc(CN2CC[C@H]3C=CCc4cccc(c43)C2)cc1	-2.1	
CC1CCN(C(=O)COC(=O)c2cc(=O)[nH]c3ccccc23)CC1		3550 nM (active)
O=C(CSc1nc2ccccc2c(=O)n1-c1ccc(F)cc1)NC1CC1	-9.18	
O=C(O)c1cc(S(=O)(=O)Nc2ccc3cn[nH]c3c2)ccc1Br	1.48	
COC(=O)c1ccc(C)c(NC(=O)C2CC(=O)N(C3CCCC(C)C3C)C2)c1 (stereo not drawn)	-3.54	
COc1ccc(C(=O)CSc2nc(C)cc(C)n2)cc1[N+](=O)[O-]	2.6	
COc1ccc(C(C)(C)C)cc1NC(=O)CCN1C(=O)C2CCCCC2C1=O (stereo not drawn)	1.7	
COc1ccc(N2CCN(C(=O)c3ccc4c(Cl)c5c(nc4c3)CCCC5)CC2)cc1	-3.17	
O=C(NCC1CCC(C(=O)O)CC1)OCc1ccccc1 (stereo not drawn)	2.31	
COc1cc(/C=N/N2CCN(c3ccccc3)CC2)ccc1OC(C)=O	1.6	
Cc1cccc(/C(N)=N/OC(=O)c2ccccc2Cl)c1		89.1 nM (active)
CC(=O)c1sc(NC(=O)CCCOc2ccccc2C)nc1C	0.721	
Cc1cc(C)nc(N/N=C/c2c(C)oc3ccccc23)n1	-5.87	

Structure (SMILES)	activation [%]	Potency
Cc1cccc(NC(=O)c2ccc3nsnc3c2)c1C	12.2	
CCS(=O)(=O)n1nc(-c2ccccc2)nc1SCc1ccccc1		3550 nM (active)
O=[N+]([O-])c1ccc(NC(=S)N2CCN(c3ccccn3)CC2)cc1	4.02	
CCN(CC)S(=O)(=O)c1cc(C(=O)Nc2ccccn2)ccc1C		2240 nM (active)
C[C@H](NC(=O)c1ccccc1Cl)C(=O)OCC(=O)N1CCN(c2ccccc2)CC1	-0.198	
Cc1cc(C)cc(OCC(=O)Nc2ccc(N3CCOCC3)cc2N2CCOCC2)c1	-2.18	
COCCN(C(=O)CC1CCCCC1)c1c(N)n(CC(C)C)c(=O)[nH]c1=O	2.93	
Cc1cccc(C)c1-n1c(C)cc(/C=C2\C(=O)NN(c3ccccc3)C2=O)c1C	14.8	
COc1ccc2nc(SCc3ccccc3)nc(C)c2c1		3160 nM (active)
Clc1ccc(-c2ncc3ccccn23)c(Cl)c1	-8.18	
COc1cccc(/C=C/c2ccc3ccccc3n2)c1OC(C)=O		1000 nM (active)
Cn1c(N)c(C(=O)COC(=O)/C=C/c2cccc(C(F)(F)F)c2)c(=O)n(C)c1=O	0.0298	
Cc1ccc(CN2CC(C(=O)NNC(=O)Cn3ccc(C(F)(F)F)n3)CC2=O)cc1 (stereo not drawn)	-1.82	
COc1ccc(OCc2cccc(C(=O)N3CCCC3)c2)cc1		447 nM (active)
N/C(=N\OC(=O)c1ccc([N+](=O)[O-])cc1)c1ccccn1		355 nM (active)
O=C(c1ccc(Cl)nc1)N1CCN(S(=O)(=O)c2ccc3c(c2)OCCO3)CC1	-8.95	
C/C(=N\NS(=O)(=O)c1ccc(Br)cc1)c1cccs1	0.595	
CC(C)c1cc(C(N)=O)c(NC(=O)c2cccc(COc3ccc(Br)cc3)c2)s1		2820 nM (active)
COc1ccc(OC)c(-c2csc(NC(=O)COC(=O)C3CC3)n2)c1	-1.63	
Cc1sc2ncnc(SCC(=O)Nc3ccc(CN4CCCC4)cc3)c2c1C	-0.261	
CCOC(=O)c1ccc(NC(=O)C2CC(=O)N(c3ccc4c(c3)OCCO4)C2)cc1 (stereo not drawn)	0.343	
Cc1ccc(S(=O)(=O)N(NC2=NS(=O)(=O)c3ccccc32)C(=O)c2ccccc2)cc1	-4.49	

Structure (SMILES)	activation [%]	Potency
CC(OC(=O)/C=C/c1ccccc1)C(=O)Nc1ccc(C(N)=O)cc1 (stereo not drawn)	-2.06	
COc1ccc(Cl)cc1NC(=O)CN(C)C(=O)c1ccc2n[nH]nc2c1	-2.57	
CCC(C)N(C(=O)CSc1nnnn1-c1ccccc1OC)C1CCS(=O)(=O)C1 (stereo not drawn)	4.75	
CCOc1ccc(S(=O)(=O)N(CC(=O)NCC(F)(F)F)Cc2ccco2)cc1	-0.109	
CCOc1ccc(N2C(=O)CSC2=NC#N)cc1	-0.127	
Cc1ccc(-c2noc(CC(c3ccccc3)c3ccccc3)n2)cc1	-0.556	
O=C(Nc1cccc(C(=O)NC2CC2)c1)c1ccc(F)c(S(=O)(=O)N2CCOCC2)c1	-1.39	
O=C(COC(=O)c1ccccc1)c1ccc2c(c1)OCCO2		316 nM (active)
COc1ccc(CN2CCN(C(=O)c3cc(C4CC4)nn3-c3ccccc3)CC2)cc1F	1.51	
Cc1ccccc1OCC(=O)Nc1ccc(S(=O)(=O)N2CCOCC2)cc1	-4.62	
Cc1cnc(NC(=O)C2CCCC2)s1	11.4	
O=C(COC(=O)c1ccc(Oc2ccccc2)cc1)Nc1nnc(-c2ccccc2)o1	6.91	
Cc1nc(Cl)cc(N/N=C/c2ccccc2)n1	10.4	
Cc1ccc(C(=O)O/N=C(\N)c2ccccn2)cc1Cl		1580 nM (active)
COCCn1c(C)cc(C(=O)CSc2nnc(C3CC3)n2C2CC2)c1C	-0.502	
CN(CC(=O)NC1CCN(Cc2ccccc2)CC1)S(=O)(=O)c1ccc(Cl)s1	-7.49	
O=C(c1ccc(Cl)c(S(=O)(=O)N2CCCCCC2)c1)N1CCN(c2ccc(O)cc2)CC1	-2.16	
O=C(CC1C(=O)NCCN1CC(c1ccccc1)c1ccccc1)NCC1CCOCC1 (stereo not drawn)	-1.68	
C(=N\Nc1ccc2ccccc2n1)/c1ccc2c(c1)OCO2		316 nM (active)
Cc1ccccc1NC(=O)C1CCN(C(=O)NC2CCCCC2)CC1	-1.28	

Reference: PubChem BioAssay AID485313 (National Center for Advancing Translational Sciences (NCATS), 2010)
